The full ranking holds about 33,000 sequences; the median of “E-score (-0.5 to 0.5)” is about -0.036, and the highest 2% start at about 0.37. This excerpt belongs to a sample that is enriched for the highest values.
Biological target: T1, Yer064c (UniProt P40041)
T1 sequence: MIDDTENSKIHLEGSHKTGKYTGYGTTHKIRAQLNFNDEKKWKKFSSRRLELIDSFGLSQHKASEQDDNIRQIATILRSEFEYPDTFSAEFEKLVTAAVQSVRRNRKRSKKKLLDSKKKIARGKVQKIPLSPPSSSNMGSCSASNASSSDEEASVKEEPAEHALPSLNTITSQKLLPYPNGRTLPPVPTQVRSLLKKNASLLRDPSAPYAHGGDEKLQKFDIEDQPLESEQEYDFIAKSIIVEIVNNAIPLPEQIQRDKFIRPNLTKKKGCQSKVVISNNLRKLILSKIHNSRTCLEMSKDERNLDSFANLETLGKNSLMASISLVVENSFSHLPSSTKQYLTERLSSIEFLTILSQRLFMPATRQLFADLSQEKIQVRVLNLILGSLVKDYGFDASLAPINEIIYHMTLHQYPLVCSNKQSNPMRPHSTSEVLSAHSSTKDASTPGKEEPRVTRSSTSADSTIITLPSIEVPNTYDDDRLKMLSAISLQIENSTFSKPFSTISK
Test: PBM E-score (8-mer binding enrichment) (E-score (-0.5 to 0.5)); higher = stronger / more preferred TF binding
Details: protein concentration: 200 nM; construct: GST-full length
Description: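 Universal 'all 10-mer' protein binding microarrays (Agilent AMADID 015681) probed with GST-tagged S. cerevisiae TFs (full-length or DBD) made by in vitro transcription/translation (PURExpress), about 100-200 nM. Bound TF was detected with fluorescent anti-GST. Each ungapped 8-mer (which stands for itself and its reverse complement) is scored by the PBM enrichment score (E-score), a modified Wilcoxon-Mann-Whitney statistic from -0.5 to +0.5, computed with the Universal PBM Analysis Suite. Scale: above 0.35 generally sequence-specific binding.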

| Sequence | PBM E-score |
| --- | --- |
| AGGAATCC | -0.0672 |
| ACCTGACC | -0.13 |
| GGACTCAA | 0.409 |
| AACTCATC | 0.33 |
| AAGTCCTA | 0.186 |
| GTCACTCA | 0.334 |
| ATAGTCAC | 0.481 |
| AGGTGACG | -0.188 |
| AATACGCT | -0.136 |
| CTTGATTC | 0.324 |
| AGTCAAAG | 0.406 |
| GCTCACCC | -0.0459 |
| AAAAGTCA | 0.374 |
| AGAGTCCA | 0.262 |
| CCACGTAA | -0.177 |
| ATCAATCA | 0.381 |
| AGATCTTA | 0.137 |
| GACAGTCA | 0.409 |
| CTGGCGCC | -0.331 |
| ATGTCTCA | 0.414 |
| ATATCATC | -0.113 |
| CACTCTAA | 0.149 |
| ACTCAGCT | 0.216 |
| AATGTGTA | 0.222 |
| AGGTCACC | 0.00721 |
| GACTCTGA | 0.392 |

| Sequence | PBM E-score |
| --- | --- |
| ATTAGTGA | 0.219 |
| GTGGTTAA | 0.222 |
| TTCAGCAA | -0.00768 |
| CCTACCCA | -0.0884 |
| ATATGCAG | 0.196 |
| CAATGGTC | 0.183 |
| CTCAAATC | 0.158 |
| AATAATCA | 0.382 |
| CCACTCCA | -0.0978 |
| CACTAATC | 0.191 |
| GCGATAAC | -0.135 |
| GACGAGAC | -0.0639 |
| ACTTGACA | 0.0454 |
| GACTCTAA | 0.381 |
| GAATCATC | 0.48 |
| GGAACTGA | -0.00126 |
| CAGTAAAA | -0.0284 |
| GAGTCCTA | 0.399 |
| AATCAGTG | 0.239 |
| CCTTAGTA | -0.0218 |
| AGTCGCCA | 0.356 |
| AAGTCAGC | 0.422 |
| GTGTTGGA | -0.127 |
| AGAGTCAA | 0.436 |
| ACATGACG | -0.00033 |
| CCCGGACC | -0.189 |

| Sequence | PBM E-score |
| --- | --- |
| CTCAATCC | 0.146 |
| CATTCAAC | 0.0337 |
| AGTCAGAA | 0.434 |
| AAGATTCG | 0.205 |
| GTGCACCA | -0.178 |
| AGCCATGA | 0.282 |
| AACTGAAC | -0.119 |
| ATAATCCC | -0.227 |
| GGTGATAA | -0.111 |
| AACTATTA | -0.00806 |
| TGATTCAA | 0.466 |
| CTTCTGCC | -0.225 |
| CGATGTCA | -0.0638 |
| TAACAGTA | -0.019 |
| GGGACTAC | 0.228 |
| CATCACCA | -0.0269 |
| CGCGATAC | -0.206 |
| AACTCTCA | 0.0457 |
| ATAGTCAA | 0.402 |
| CGTCATAC | 0.192 |
| GACTCACA | 0.472 |
| CCGGAGTC | 0.373 |
| GGCCTGAC | 0.109 |
| AGTCATTG | 0.475 |
| GATTCGAA | 0.207 |
| ACTCACTC | 0.371 |

| Sequence | PBM E-score |
| --- | --- |
| CGGCAAAA | -0.235 |
| CTGATTTA | 0.238 |
| AAGGACTA | 0.375 |
| CAGTCAAG | 0.267 |
| AGAGGCGG | -0.16 |
| CAGTAGTA | 0.111 |
| TAGTCGAA | 0.243 |
| GTTTGCTA | 0.0898 |
| TAGCCATA | 0.28 |
| AAGGCAGG | -0.192 |
| AAGATGCC | -0.214 |
| GACTCGAC | 0.391 |
| AGTGACAC | -0.0262 |
| GACTCTGC | 0.376 |
| CGACTACC | 0.383 |
| GACTCAGA | 0.458 |
| CTGACTAA | 0.48 |
| GGTCATGA | 0.255 |
| ACAGCGAC | 0.00958 |
| CCGGAGTA | 0.0206 |
| AACTATCA | 0.104 |
| TAATATTA | 0.207 |
| ACACTCTG | -0.0556 |
| AGTCGATA | 0.179 |
| AGGTGCAC | -0.143 |
| GGGTCACA | 0.00589 |

| Sequence | PBM E-score |
| --- | --- |
| CTCGCGCA | -0.0489 |
| ATGGCTTC | 0.156 |
| GAGACCAA | -0.0383 |
| GACTATGC | 0.397 |
| CATGACGA | 0.0513 |
| CAATCAAG | 0.212 |
| ACGTTGAG | 0.0564 |
| AGTGATGA | 0.261 |
| GATTCAAC | 0.385 |
| AGTCTTCC | 0.432 |
| ACTGACCA | -0.0902 |
| AAATGAGC | 0.058 |
| AAGTCTCC | 0.107 |
| CCCTTTTA | -0.0873 |
| ACTGCGTA | 0.0638 |
| TGGGCGAA | 0.0204 |
| ATCGAGCA | -0.149 |
| ATGATTTG | 0.299 |
| AATCATCC | 0.468 |
| AGTGAGTA | 0.355 |
| TAATGCTA | 0.15 |
| CTTTGTAA | 0.173 |
| CACTAAGA | 0.119 |
| AAGAGCGG | -0.214 |
| AATCATGT | 0.453 |
| CCCTCTTA | -0.103 |

| Sequence | PBM E-score |
| --- | --- |
| AAGACACA | 0.0498 |
| AATATAAA | 0.0817 |
| TGGCTCAA | 0.332 |
| AGGGACTA | 0.222 |
| TGAAGTAA | 0.0152 |
| CACTCCCA | 0.0058 |
| CATCATTC | 0.0981 |
| AGAAGGGG | -0.324 |
| ATGATTTA | 0.415 |
| ACCATGAT | 0.217 |
| CGCGAGTC | 0.405 |
| CACGACGA | 0.044 |
| CAAGACTA | 0.329 |
| CACTACCC | 0.00286 |
| GTGATTTA | 0.35 |
| AGACTCAC | 0.457 |
| GCTCACAA | 0.0192 |
| CACTCATC | 0.258 |
| AGACCAAA | 0.0161 |
| CAGAAGTC | 0.293 |
| TCGAGCCA | -0.00283 |
| AGTCAGGC | 0.449 |
| AAACCACA | -0.0212 |
| CGCGTCTA | -0.228 |
| AATACCAC | -0.172 |
| ATAGGCAG | -0.0153 |

| Sequence | PBM E-score |
| --- | --- |
| TGTATCAA | 0.187 |
| CATGAGAC | 0.322 |
| CTTGATTA | 0.303 |
| GGACTCCC | 0.214 |
| GGAGTCGA | 0.212 |
| CATTTCGA | -0.0334 |
| CCGCGGAC | -0.0248 |
| AGGGTACT | -0.144 |
| CATAGTCC | 0.304 |
| ACTCTCAG | 0.125 |
| AAGGTACG | -0.094 |
| CGCCCGAC | -0.0703 |
| CAGTGGTC | 0.0376 |
| TACATTGA | 0.0284 |
| CAAGAGTA | 0.106 |
| GACTCGAA | 0.396 |
| CACTACGA | 0.0996 |
| AGGTAGTA | 0.0729 |
| GAGCACTC | -0.182 |
| GTGTGCGA | 0.0296 |
| ATAGTAAT | 0.291 |
